Among the data in PubChem BioAssay are growth inhibition, inhibition and outcome values, retold here.

Assay [1] can be described thus: antimalarial activity against Dd2 strain (AID 2302;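 active means growth inhibition above 50% at the single 2 µM test dose, taken to imply half-maximal potency below 2 µM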;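 further: 0% = DMSO untreated growth and 100% = chloroquine plus artemisinin killed control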). Conditions: P. falciparum Dd2 in RBCs, LDH growth readout, 72 h; at 2 µM; stronger effect = higher value.
Assay [2] can be described thus: HepG2 cytotoxicity, primary screen, cytotoxicity control for P. falciparum antimalarial project, cell-based, ATP luminescence (AID 2303;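 active means inhibition above 50%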;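 further: 0% = DMSO wells and 100% = digitonin-killed cells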). The note with it: HepG2 viability, 24-48 h, at 10 µM, stronger effect = higher value.
Assay [3] concerns the target L-lactate dehydrogenase (Plasmodium falciparum (isolate CDC / Honduras)) (UniProt Q27743). Nature of the assay: PfLDH activity inhibition – cell lysate, 3D7 strain, counter-screen for P. falciparum growth inhibition project (AID 2304).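 Further: 0% = vehicle and 100% = reference inhibitor.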 Conditions: P. falciparum 3D7 crude extract, LDH APAD/NBT absorbance; at 2 µM; stronger effect = higher value.
A short description of assay [4]: inhibition of 3D7 malaria parasite growth – strain 3D7 (AID 2306).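 Further: 0% = DMSO wells and 100% = chloroquine plus artemisinin control wells.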 Conditions: P. falciparum 3D7 erythrocytic growth, LDH absorbance, 72 h; at 2 µM; stronger effect = higher value.
The target in assay [5] is Calcium-dependent protein kinase 1 (Plasmodium falciparum (isolate 3D7)) (UniProt P62344). Nature of the assay: PfCDPK1 kinase inhibitors, biochemical, TCAMS library (AID 1159585; cut-off not given, nearly all actives have IC50 up to about 0.98 µM;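 further: inhibitors leave more ATP so luminescence rises with inhibition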). Conditions: recombinant PfCDPK1, Kinase-Glo ATP depletion luminescence.
Assay [6] concerns the target Plasmodium falciparum protein kinase 6 (PK6, PF3D7_1337100) (UniProt Q8IDW1). The assay is described as follows: PfPK6 kinase inhibitors, biochemical, TCAMS library (AID 1159586). Conditions: recombinant PfPK6, Kinase-Glo ATP depletion luminescence.
Assay [7] concerns the target Protein kinase 7 (PK7), Plasmodium falciparum 3D7 (PF3D7_0213400) (UniProt Q7YTF7). Nature of the assay: inhibition of Plasmodium PK7 catalytic activity – biochemical, TCAMS antimalarial set, Kinase-Glo luminescence (AID 1159587). Conditions: recombinant PfPK7, Kinase-Glo ATP depletion luminescence.
The target in assay [8] is Calcium-dependent protein kinase 4 (Plasmodium falciparum (isolate 3D7)) (UniProt Q8IBS5). The assay is described as follows: PfCDPK4 kinase inhibitors, biochemical, TCAMS library (AID 1159588; cut-off not given, nearly all actives have IC50 up to about 0.91 µM). The note with it: recombinant PfCDPK4, Kinase-Glo ATP depletion luminescence.

SMILES strings stand for the structures. Values without a mark were called inactive. For part of these data: Entries with a potency or affinity are not part of this list. Activity calls are given as the source filed them. Unless noted, how the calls were made is not given here.

Chain of Protein kinase 7 (PK7), Plasmodium falciparum 3D7 (PF3D7_0213400) (Q7YTF7 1-343): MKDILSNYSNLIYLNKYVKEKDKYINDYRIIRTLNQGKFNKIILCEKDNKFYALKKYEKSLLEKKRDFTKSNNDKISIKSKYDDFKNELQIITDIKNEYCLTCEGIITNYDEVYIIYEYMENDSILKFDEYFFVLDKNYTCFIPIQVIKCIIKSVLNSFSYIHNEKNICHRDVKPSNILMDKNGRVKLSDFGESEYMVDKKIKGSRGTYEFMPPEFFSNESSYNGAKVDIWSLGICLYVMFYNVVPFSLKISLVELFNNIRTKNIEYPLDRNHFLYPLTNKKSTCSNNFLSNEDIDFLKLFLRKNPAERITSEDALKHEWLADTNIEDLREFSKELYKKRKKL
Chain of Calcium-dependent protein kinase 1 (Plasmodium falciparum (isolate 3D7)) (P62344 whole entry, looked up): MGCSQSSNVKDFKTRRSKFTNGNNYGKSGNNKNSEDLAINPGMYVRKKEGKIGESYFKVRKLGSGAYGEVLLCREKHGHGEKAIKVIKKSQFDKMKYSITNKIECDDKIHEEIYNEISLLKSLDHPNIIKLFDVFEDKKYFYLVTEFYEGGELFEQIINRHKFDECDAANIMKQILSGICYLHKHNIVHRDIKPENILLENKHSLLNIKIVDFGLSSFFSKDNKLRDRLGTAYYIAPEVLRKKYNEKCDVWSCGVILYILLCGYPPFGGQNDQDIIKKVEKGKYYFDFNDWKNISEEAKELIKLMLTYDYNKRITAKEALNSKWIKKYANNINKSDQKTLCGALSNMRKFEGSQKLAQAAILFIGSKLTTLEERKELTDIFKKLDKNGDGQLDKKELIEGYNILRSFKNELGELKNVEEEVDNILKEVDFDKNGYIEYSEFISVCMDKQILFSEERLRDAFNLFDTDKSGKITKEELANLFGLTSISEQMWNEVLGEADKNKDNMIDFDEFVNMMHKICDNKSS
Chain of Calcium-dependent protein kinase 4 (Plasmodium falciparum (isolate 3D7)) (Q8IBS5 whole entry, looked up): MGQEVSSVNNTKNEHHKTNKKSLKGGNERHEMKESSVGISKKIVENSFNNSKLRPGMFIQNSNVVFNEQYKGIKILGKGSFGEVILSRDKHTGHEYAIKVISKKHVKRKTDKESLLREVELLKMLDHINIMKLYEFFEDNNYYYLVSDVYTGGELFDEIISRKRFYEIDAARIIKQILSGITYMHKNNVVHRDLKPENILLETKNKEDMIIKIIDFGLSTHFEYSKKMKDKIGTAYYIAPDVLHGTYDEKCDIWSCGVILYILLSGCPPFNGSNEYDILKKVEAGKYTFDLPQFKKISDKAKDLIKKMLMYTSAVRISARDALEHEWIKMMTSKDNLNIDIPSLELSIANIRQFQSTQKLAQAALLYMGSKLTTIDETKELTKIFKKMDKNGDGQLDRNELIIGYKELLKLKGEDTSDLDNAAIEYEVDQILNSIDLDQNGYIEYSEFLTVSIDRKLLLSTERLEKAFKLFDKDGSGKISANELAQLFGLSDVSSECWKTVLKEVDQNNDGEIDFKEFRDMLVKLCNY
Chain of L-lactate dehydrogenase (Plasmodium falciparum (isolate CDC / Honduras)) (Q27743 whole entry, looked up): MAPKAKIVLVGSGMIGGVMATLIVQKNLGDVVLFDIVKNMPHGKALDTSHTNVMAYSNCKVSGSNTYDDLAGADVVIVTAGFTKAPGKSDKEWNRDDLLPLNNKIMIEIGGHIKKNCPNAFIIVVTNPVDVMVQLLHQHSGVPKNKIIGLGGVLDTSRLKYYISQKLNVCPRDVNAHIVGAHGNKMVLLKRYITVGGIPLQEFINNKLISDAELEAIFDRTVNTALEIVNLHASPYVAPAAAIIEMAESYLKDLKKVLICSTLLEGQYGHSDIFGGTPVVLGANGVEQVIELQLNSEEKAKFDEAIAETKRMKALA
Chain of Plasmodium falciparum protein kinase 6 (PK6, PF3D7_1337100) (Q8IDW1 1-305): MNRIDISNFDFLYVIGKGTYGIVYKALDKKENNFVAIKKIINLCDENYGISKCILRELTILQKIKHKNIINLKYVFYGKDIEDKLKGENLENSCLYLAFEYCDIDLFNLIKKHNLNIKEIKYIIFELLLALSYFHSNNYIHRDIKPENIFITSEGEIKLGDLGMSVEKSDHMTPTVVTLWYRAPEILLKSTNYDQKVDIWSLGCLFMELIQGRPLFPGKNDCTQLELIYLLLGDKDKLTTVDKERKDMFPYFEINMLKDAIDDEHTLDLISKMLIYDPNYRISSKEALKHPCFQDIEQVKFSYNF

Consider `O=C(Nc1cc(Cl)c(Cl)cc1NC(=O)c1cccc(-c2ccccc2)c1O)c1cccc(-c2ccccc2)c1O`, for which the growth inhibition in assay [1] and in assay [4] was 100% (active) in each case. The figures for the inhibition in assay [2] and in assay [3] were 79% (active) and 2%, respectively. In addition, the outcome in assay [5], in assay [6], in assay [7] and in assay [8] was inactive.
On to `CC(C)(C)CN1C(=O)C(c2ccccc2)(c2ccccc2)N=C1N`, for which the growth inhibition in assay [1] is 94% (active); in assay [4] it was 98% (active). The inhibition in assay [2] was 32%; in assay [3] it was 1%. Besides, the outcome in assay [5], in assay [6], in assay [7] and in assay [8] was inactive.
Regarding `Cc1cc(OCc2ccncc2)cc2c1C(=O)CC(C)(C)O2`, the figures for the growth inhibition in assay [1] and in assay [4] were 0% and 99% (active), respectively. The inhibition in assay [2] and in assay [3] was -5% throughout. Besides, the result in assay [5], in assay [6], in assay [7] and in assay [8] was inactive.
With `O=C(Nc1cccc(C(F)(F)F)c1)Nc1ccc(Cl)c(Cl)c1`, the growth inhibition in assay [1] and in assay [4] was 100% (active) in each case. Moreover, the inhibition was 5% in assay [2] and -4% in assay [3]. Besides, the result in assay [5], in assay [6], in assay [7] and in assay [8] was inactive.
As for `COc1ccc(CNCc2ccc(F)cc2)cc1-c1ccc(OC)c(S(=O)(=O)NCCN2CCCC2)c1`, the growth inhibition in assay [1] was 88% (active); in assay [4], 101% (active). Further, the inhibition in assay [2] was 24%; in assay [3], 5%. The result in assay [5], in assay [6], in assay [7] and in assay [8] was inactive.
As to `N#Cc1cccc(NC(=O)Nc2ccc(CC(=O)N3CCc4cc(Cl)c(N5CCN(C/C=C/c6ccccc6)CC5)cc43)cc2)c1`, the values for the growth inhibition in assay [1] and in assay [4] were 61% (active) and 91% (active), respectively. Also, the inhibition in assay [2] and in assay [3] was -4% throughout. For the same compound, the outcome in assay [5], in assay [6], in assay [7] and in assay [8] was inactive.
For `CC(C)C(C)(C#N)NC(=O)CSc1nc2ccc([N+](=O)[O-])cc2s1` (centres undefined), the growth inhibition is 81% (active) in assay [1] and 95% (active) in assay [4]. For the same compound, the inhibition was -11% in assay [2] and 3% in assay [3]. Also, the result in assay [5], in assay [6], in assay [7] and in assay [8] was inactive.
For the compound `O=C(Nc1ccccc1O)c1ccc(Oc2cccc(C(=O)Nc3ccccc3O)c2)cc1`, the growth inhibition in assay [1] was 70% (active); in assay [4], 97% (active). The inhibition in assay [2] is 33%; in assay [3], -1%. For the same compound, the outcome in assay [5], in assay [6], in assay [7] and in assay [8] was inactive.
`O=C(NCCCCN1CC[C@@H]2c3cccc(O)c3CC[C@H]21)c1ccc(-c2ccccc2)cc1`: the values for the growth inhibition in assay [1] and in assay [4] were 50% (active) and 81% (active), respectively. Also, the inhibition in assay [2] is 23%; in assay [3] it was 2%. The outcome in assay [5], in assay [6], in assay [7] and in assay [8] was inactive.
Take `Fc1ccccc1COc1ccc(Nc2ncnc3ccc(I)cc23)cc1Cl`: the growth inhibition in assay [1] was 37%; in assay [4], 90% (active). Also, the inhibition was 17% in assay [2] and -4% in assay [3]. In addition, the result in assay [5], in assay [6], in assay [7] and in assay [8] was inactive.
With `O=C(Nc1cccc(CN2CCCN(Cc3ccc(O)cc3)CC2)c1)c1cccc(Cl)c1`, the growth inhibition in assay [1] was 41%; in assay [4], 96% (active). In addition, the values for the inhibition in assay [2] and in assay [3] were 10% and 5%, respectively. Besides, the outcome in assay [5], in assay [6], in assay [7] and in assay [8] was inactive.
With `CC(C)(C)c1ccc(CN2CCC(NC(=O)c3ccc(-c4ccccc4Cl)s3)CC2)cc1`, the growth inhibition is 29% in assay [1] and 84% (active) in assay [4]. In addition, the inhibition is 36% in assay [2] and 4% in assay [3]. Besides, the result in assay [5], in assay [6], in assay [7] and in assay [8] was inactive.
On to `CCOC(=O)C(C)(C)Oc1ccc(C(=C2CC(C)(C)CC(C)(C)C2)c2ccc(O)cc2)cc1`, for which the results for the growth inhibition in assay [1] and in assay [4] were 78% (active) and 92% (active), respectively. The inhibition in assay [2] was -3%; in assay [3] it was 1%. For the same compound, the result in assay [5], in assay [6], in assay [7] and in assay [8] was inactive.
In the case of `FC(F)(F)c1cccc(C=NNc2nc3ccccc3[nH]2)c1`, the growth inhibition in assay [1] was 99% (active); in assay [4], 101% (active). For the same compound, the inhibition in assay [2] is 1%; in assay [3] it was 0%. Also, the outcome in assay [5], in assay [6], in assay [7] and in assay [8] was inactive.
Take `O=C(Cn1cc(C=C2SC(=NC3CCCC3)N(C3CCCC3)C2=O)c2ccccc21)N1CCCC1`: the growth inhibition in assay [1] and in assay [4] was 100% (active) throughout. In addition, the inhibition was 5% in assay [2] and -1% in assay [3]. Besides, the outcome in assay [5], in assay [6], in assay [7] and in assay [8] was inactive.
With `COc1cc2c(cc1S(=O)(=O)c1ccc(NC(=O)c3cc4ccccc4s3)cc1)CCN(C)CC2`, the results for the growth inhibition in assay [1] and in assay [4] were 88% (active) and 100% (active), respectively. Also, the inhibition in assay [2] was 21%; in assay [3], 2%. Besides, the result in assay [5], in assay [6], in assay [7] and in assay [8] was inactive.
With `COc1ccc(-c2ccc(S(=O)(=O)Nc3cc4c(cc3OC(C)C)CCN(C)CC4)cc2)cc1`, the figures for the growth inhibition in assay [1] and in assay [4] were 2% and 98% (active), respectively. Also, the inhibition in assay [2] is 16%; in assay [3] it was -4%. The outcome in assay [5], in assay [6], in assay [7] and in assay [8] was inactive.
As for `CCCCCCNc1c2ccccc2nc2ccccc12`, the growth inhibition in assay [1] is 32%; in assay [4], 97% (active). The inhibition is 24% in assay [2] and -3% in assay [3]. The result in assay [5], in assay [6], in assay [7] and in assay [8] was inactive.
